Reference: PubChem BioAssay (NCATS)
Records with an inconclusive call do not appear. Active and inactive are the calls of the source. Calls come from the whole dose curve; as a rule, active = well fitted inhibition curve with a large enough effect; inconclusive = small, poorly fitted or top-dose-only effect; inactive = no such curve, though single readings can be large or run the other way.

biological target: Aldehyde dehydrogenase 1A1 (Homo sapiens) (UniProt P00352); experiment: qHTS for Inhibitors of the Aldehyde Dehydrogenase Family (ALDH1A1) Confirmatory screens (AID 2061316); details: ALDH inhibition qHTS; series mostly up to 47.3 µM; note: nearly all actives have a fitted effect of over 65% in size
Potency is the fitted concentration of half-maximal effect.

Row | SMILES | Potency
1 | O=S1(=O)N=C(Sc2cccc3cccnc23)c2ccccc21 | 15.9 µM (active)
2 | CCOc1ccc(C(=O)N2CCN(Cc3cc(=O)n4nc(-c5cccc(OC)c5)sc4n3)CC2)cc1 | 6.47 µM (active)
3 | Cn1nnnc1Sc1ncnc2scc(I)c12 | 25.2 µM (active)
4 | Cc1ccc(CN(C)c2ncnc3ccc(-c4ccc(CO)o4)cc23)o1 | 2.52 µM (active)
5 | O=C(O)C1NCc2[nH]cnc2C1c1ccccc1 (stereo not drawn) | 11.3 µM (active)
6 | OCc1ccc(-c2ccc3ncnc(NCc4nccs4)c3c2)o1 | 4 µM (active)
7 | Cc1ccc(-c2nc3ccccc3s2)cc1NC(=O)c1ccc(-c2cccc(Cl)c2)o1 | 8.96 µM (active)
8 | Cc1c(C(=O)OCc2ccco2)[nH]c2c1C(=O)CC(c1ccco1)C2 (stereo not drawn) | 1.42 µM (active)
9 | CCOC(=O)c1c(-c2ccc(C)o2)csc1NC(=O)CSc1nnnn1-c1ccccc1 | 0.4 µM (active)
10 | CC(=O)Nc1sc2c(c1-c1nc3ccccc3s1)CCN(C1COC1)C2 | 4 µM (active)
11 | O=[N+]([O-])c1cc(C(F)(F)F)ccc1N1CCN(C(=S)Nc2cc(Cl)ccn2)CC1 | 5.04 µM (active)
12 | O=C(c1ccccc1O)N(Cc1ccco1)Cc1cccs1 | 11.3 µM (active)
13 | Cc1csc(CNc2ncnc3ccc(-c4ccc(C(C)O)o4)cc23)n1 (stereo not drawn) | 11.3 µM (active)
